The values below come from the antibiotic and cytotoxicity screens of Wong et al. (2023).

Structures are written as SMILES. Screen size: about 39,000 compounds; about 1,500 (3.8%) were called active. For the sample, actives were picked, then their nearest neighbours and some compounds at random.

In the assay the test system is HSkMC (human skeletal muscle cells). Kind of assay: cytotoxicity call (relative viability < 0.9). The conditions noted are these: 10 µM.
With `C[C@@H]1CCCCO[C@H](CN(C)C(=O)Nc2ccc(C(F)(F)F)cc2)[C@@H](C)CN([C@H](C)CO)C(=O)c2cc(NS(=O)(=O)c3ccccc3)ccc2O1`, the cytotoxicity call is “inactive”. The same measure for `CS(=O)(=O)N1CC(=O)Nc2ccccc21`: “inactive”; for `COc1ccc(S(=O)(=O)Nc2ccc3c(c2)C(=O)N([C@H](C)CO)C[C@H](C)[C@@H](CN(C)C(=O)c2ccccc2)OCCCC[C@H](C)O3)cc1`: “inactive”. The same measure for `O=C1CN(S(=O)(=O)Cc2ccccc2)C[C@H]2[C@@H](c3ccc(C#Cc4cccc(F)c4)cc3)[C@@H](CO)N12`: “inactive”. Consider `COc1ccc(S(=O)(=O)N(C)C[C@H]2Oc3ccc(NC(=O)Cn4cnnn4)cc3CC(=O)N([C@@H](C)CO)C[C@H]2C)cc1`, for which the cytotoxicity call was “inactive”. The same measure for `CO[C@@H]1CN(C)C(=O)c2cc(NS(=O)(=O)c3ccccc3C)ccc2OC[C@H](C)N(S(C)(=O)=O)C[C@H]1C`: “inactive”. The same measure for `Cn1cnc(S(=O)(=O)N2C[C@@H](O)COC[C@H]3O[C@@H](CC(=O)NC4CCCC4)CC[C@@H]32)c1`: “inactive”; for `CO[C@@H]1CN(C)C(=O)c2cc(NC(=O)NC3CCCCC3)ccc2OC[C@H](C)N(CCc2ccccc2)C[C@H]1C`: “inactive”. Turning to `Cc1cc(C)c(N(Cc2ccccc2)S(=O)(=O)c2ccc(OCCNC(=O)c3cc4ccccc4o3)cc2)c(C(=O)NO)c1`, the cytotoxicity call was “active”.

On to `CC(C)NC(=O)Nc1ccc2c(c1)C(=O)N([C@@H](C)CO)C[C@H](C)[C@H](CN(C)Cc1ccc(C(=O)O)cc1)O2`, for which the cytotoxicity call is “inactive”. The same measure for `Cc1ccc(C(=O)Nc2ccc(Oc3cc4cnn(C)c4cc3-c3cn[nH]c3)c(F)c2)c(=O)n1-c1ccc(F)cc1`: “active”; for `O=C1O[C@H](c2ccccc2)[C@H](c2ccccc2)N2[C@H]1[C@@H](C(=O)O)[C@]1(C(=O)Nc3ccc(C#CC4=CCCCC4)cc31)[C@H]2c1ccccc1OCCO`: “inactive”. For `C[C@@H]1CN([C@H](C)CO)C(=O)Cc2cc(NS(=O)(=O)c3ccc(Cl)cc3)ccc2O[C@H]1CN(C)Cc1ccc(C(F)(F)F)cc1`, the cytotoxicity call is “active”.

For the molecule `C[C@H](CO)N1C[C@H](C)[C@H](CN(C)Cc2ccc3c(c2)OCO3)Oc2c(NC(=O)Nc3ccc(C(F)(F)F)cc3)cccc2C1=O`, the cytotoxicity call is “inactive”. The same measure for `COc1ccccc1CN(C)C[C@@H]1OCc2ccccc2-c2c(n(C)c3ccccc23)C(=O)N([C@@H](C)CO)C[C@H]1C`: “inactive”; for `COc1cc(/C=C/C(=O)NCCCNC(=O)/C=C/c2cc(OC)c(OC)c(OC)c2)cc(OC)c1OC`: “inactive”.

As to `O=C1OC2(c3ccccc31)c1cc(I)c(O)c(I)c1Oc1c2cc(I)c(O)c1I`, the cytotoxicity call is “active”. As for `C[C@H]1CN([C@@H](C)CO)C(=O)Cc2cc(NS(=O)(=O)c3ccc(Cl)cc3)ccc2O[C@@H]1CN(C)Cc1ccc(Oc2ccccc2)cc1`, the cytotoxicity call is “active”.

In the case of `C[C@H](CO)N1C[C@H](C)[C@@H](CN(C)C(=O)Nc2ccc3c(c2)OCO3)Oc2ccc(NC(=O)c3ccncc3)cc2CC1=O`, the cytotoxicity call is “inactive”.

`CN1C(=O)c2cc(NC(=O)C3CCOCC3)ccc2OC[C@@H]2O[C@H](CC(=O)NCc3ccccc3F)CC[C@@H]21`: the cytotoxicity call is “inactive”. As to `C[C@@H]1CN([C@H](C)CO)S(=O)(=O)c2ccc(C#C[C@@H](C)O)cc2O[C@H]1CN(C)C`, the cytotoxicity call was “inactive”. The same measure for `C[C@@H]1CN([C@@H](C)CO)C(=O)c2cc(NS(C)(=O)=O)ccc2O[C@@H]1CN(C)Cc1ccc(C(F)(F)F)cc1`: “inactive”; for `C[C@H]1CN([C@@H](C)CO)C(=O)c2cc(NC(=O)Nc3ccc4c(c3)OCO4)ccc2O[C@H]1CN(C)Cc1ccc(Cl)c(Cl)c1`: “inactive”.
